In PubChem BioAssay (EPA / NIEHS):
Activity calls are given as the source filed them. How the source made its calls: active means hit-call score of the fitted dose curve at least 0.9, where 1 is the maximum; inactive means score below 0.9.

Assays:
[1] = read-out: Transforming growth factor beta 1 (TGFb1), TGFB1 (gene 7040); test: BSK_KF3CT_TGFb1: BioMAP Diversity Plus: KF3CT Assay for Transforming growth factor beta 1 (TGFb1) Biomarker Activity (AID 2283072); conditions: primary human keratinocytes with fibroblasts; actives raise or lower the signal
In short: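 Primary human skin cells (keratinocytes, foreskin fibroblasts) were co-cultured, exposed to test chemical and sampled at 24 h. TGF-b1 levels were measured by ELISA and fitted bidirectionally relative to DMSO.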

[2] = read-out: C-C motif chemokine 2 (Homo sapiens) (UniProt P13500); test: BSK_KF3CT_MCP1: BioMAP Diversity Plus: KF3CT Assay for Monocyte Chemoattractant Protein 1 (MCP1/CCL2) Biomarker Activity (AID 2283073); conditions: primary human keratinocytes with fibroblasts; actives raise or lower the signal
In short: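 ELISA read-out of MCP-1, 24 h post-dose, in primary human skin keratinocytes co-cultured with fibroblasts. Parallel SRB staining monitors cytotoxicity; changes fitted both directions relative to DMSO.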

[3] = read-out: Matrix Metallopeptidase 9 (MMP9), MMP9 (gene 4318); test: BSK_KF3CT_MMP9: BioMAP Diversity Plus: KF3CT Assay for Matrix Metallopeptidase 9 (MMP9) Biomarker Activity (AID 2283074); conditions: primary human keratinocytes with fibroblasts; actives raise or lower the signal;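 on AC50: MMP9 protein level quantified by ELISA in the co-culture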
In short: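 Human keratinocyte/foreskin fibroblast co-culture; compound added; 24 h; MMP-9 by ELISA; bidirectional fit vs DMSO baseline.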

[4] = read-out: urokinase plasminogen activator (uPA), PLAU (gene 5328); test: BSK_KF3CT_uPA: BioMAP Diversity Plus: KF3CT Assay for urokinase plasminogen activator (uPA) Biomarker Activity (AID 2283075); conditions: primary human keratinocytes with fibroblasts; actives raise or lower the signal
In short: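 ELISA readout of uPA, analyzed for signal gain or loss relative to DMSO, from a human primary keratinocyte–foreskin fibroblast co-culture measured 24 h after chemical treatment.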

CD40, CD40 (gene 958) [5] = test: BSK_LPS_CD40: BioMAP Diversity Plus: LPS Assay for CD40 Biomarker Activity (AID 2283076); conditions: primary human HUVEC with PBMC; actives raise or lower the signal
In short: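 In the LPS system of human endothelial cells with peripheral blood mononuclear cells, CD40 levels were read by ELISA 24 h post-treatment. Signal changes in either direction were fitted against the DMSO baseline, with parallel SRB protein staining.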

[6] = read-out: E-selectin (Homo sapiens) (UniProt P16581); test: BSK_LPS_Eselectin: BioMAP Diversity Plus: LPS Assay for Eselectin Biomarker Activity (AID 2283077); conditions: primary human HUVEC with PBMC; actives raise or lower the signal
In short: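 E-selectin ELISA on LPS-stimulated endothelial cell/PBMC co-cultures, read 24 h post-treatment; gains and losses fitted against DMSO. Parallel SRB staining (0.1% SRB after 10% TCA fixation, 560 nm) flags overt cytotoxicity.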

[7] = read-out: Interleukin-8 (IL8), CXCL8 (gene 3576); test: BSK_LPS_IL8: BioMAP Diversity Plus: LPS Assay for Interleukin-8 (IL8) Biomarker Activity (AID 2283078); conditions: primary human HUVEC with PBMC; actives raise or lower the signal
In short: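 ELISA read-out of IL-8 after 24 h chemical treatment of LPS-activated endothelial/PBMC human primary co-cultures. Changes either up or down relative to DMSO; overt cytotoxicity checked by sulforhodamine B staining in parallel wells.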

[8] = BSK_LPS_SRB: Viability Assessment in the BioMAP Diversity Plus: LPS Assay (AID 2283079); conditions: primary human HUVEC with PBMC;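 further: total protein by sulforhodamine B absorbance as a cytotoxicity measure; measured one day after compound addition; fitted in both directions against DMSO so loss or gain of signal counts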
In short: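 SRB viability endpoint: cells fixed with 10% TCA, stained with 0.1% SRB, read at 560 nm, 24 h post-dose. HUVEC/PBMC co-culture; signal change in either direction scored relative to DMSO.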

[9] = read-out: Interleukin-1 alpha (IL1a), IL1A (gene 3552); test: BSK_LPS_IL1a: BioMAP Diversity Plus: LPS Assay for Interleukin-1 alpha (IL1a) Biomarker Activity (AID 2283080); conditions: primary human HUVEC with PBMC; actives raise or lower the signal
In short: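 Readout is IL-1a level by ELISA, 24 h post-dose, fitted as gain or loss relative to DMSO. System: LPS-activated human primary co-culture of vascular endothelium and peripheral blood mononuclear cells, with parallel SRB total-protein cytotoxicity.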

[10] = read-out: Monocyte Chemoattractant Protein-1 (MCP1), CCL2 (gene 6347); test: BSK_LPS_MCP1: BioMAP Diversity Plus: LPS Assay for Monocyte Chemoattractant Protein-1 (MCP1) Biomarker Activity (AID 2283081); conditions: primary human HUVEC with PBMC; actives raise or lower the signal
In short: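 Secreted MCP-1 read by ELISA at 24 h post-dosing in an LPS-activated co-culture of endothelial cells with peripheral blood mononuclear cells. Fits run in both directions, DMSO as baseline; parallel SRB staining tracks overt cytotoxicity.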

[11] = BSK_LPS_PGE2: BioMAP Diversity Plus: LPS Assay for Prostaglandin E2 (PGE2) Biomarker Activity (AID 2283082); conditions: primary human HUVEC with PBMC; actives raise or lower the signal
In short: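 LPS-activated HUVEC/PBMC co-culture; cmpd dosed, 24 h; PGE2 by ELISA; bidirectional fit vs DMSO; SRB (0.1%, TCA-fixed, 560 nm) in parallel plates for overt cytotox.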

[12] = read-out: Macrophage colony-stimulating factor (MCSF), CSF1 (gene 1435); test: BSK_LPS_MCSF: BioMAP Diversity Plus: LPS Assay for Macrophage colony-stimulating factor (MCSF) Biomarker Activity (AID 2283083); conditions: primary human HUVEC with PBMC; actives raise or lower the signal
In short: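 Bidirectional fitting against DMSO was applied to M-CSF levels read by ELISA at 24 h post-dose. The system pairs human umbilical vein endothelium with peripheral blood mononuclear cells; parallel SRB staining tracked cytotoxicity.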

[13] = read-out: Tissue Factor, F3 (gene 2152); test: BSK_LPS_TissueFactor: BioMAP Diversity Plus: LPS Assay for Tissue Factor Biomarker Activity (AID 2283084); conditions: primary human HUVEC with PBMC; actives raise or lower the signal
In short: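 Compound was added to an endothelial cell/PBMC co-culture, and after 24 h tissue factor (CD142) was read by ELISA. Gain or loss of signal was fitted against a DMSO baseline, and parallel SRB staining (560 nm) tracked overt cytotoxicity.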

[14] = read-out: Tumor necrosis factor (Homo sapiens) (UniProt P01375); test: BSK_LPS_TNFa: BioMAP Diversity Plus: LPS Assay for Tumour Necrosis Factor alpha (TNFa) Biomarker Activity (AID 2283085); conditions: primary human HUVEC with PBMC; actives raise or lower the signal
In short: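 Read-out is ELISA of TNFa in primary human endothelial cell–PBMC co-cultures at 24 h after compound. Activity in either direction was fitted against DMSO.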

[15] = read-out: Vascular cell adhesion molecule 1 (VCAM1), VCAM1 (gene 7412); test: BSK_LPS_VCAM1: BioMAP Diversity Plus: LPS Assay for Vascular cell adhesion molecule 1 (VCAM1) Biomarker Activity (AID 2283086); conditions: primary human HUVEC with PBMC; actives raise or lower the signal
In short: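 HUVEC + PBMC co-culture, LPS system; compound 24 h; VCAM-1 by ELISA; bidirectional fit vs DMSO control; parallel SRB (0.1%, TCA-fixed, 560 nm) for cytotoxicity.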

CD38, CD38 (gene 952) = test: BSK_SAg_CD38: BioMAP Diversity Plus: SAg Assay for CD38 Biomarker Activity (AID 2283087); conditions: primary human HUVEC with PBMC; actives raise or lower the signal
In short: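 Human HUVEC plus PBMC co-culture stimulated with superantigen; CD38 measured by ELISA 24 h after chemical dosing. Fluorescence read-out, bidirectional fit against DMSO; cytotoxicity tracked in parallel by SRB and Alamar Blue.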

CD40, CD40 (gene 958) [16] = test: BSK_SAg_CD40: BioMAP Diversity Plus: SAg Assay for CD40 Biomarker Activity (AID 2283088); conditions: primary human HUVEC with PBMC; actives raise or lower the signal
In short: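 CD40 is measured by fluorescence ELISA in an endothelial/PBMC primary human co-culture at 24 h post-dose. Fitting is bidirectional, DMSO baseline. Parallel SRB staining (560 nm) flags cytotoxicity.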

CD69, CD69 (gene 969) = test: BSK_SAg_CD69: BioMAP Diversity Plus: SAg Assay for CD69 Biomarker Activity (AID 2283089); conditions: primary human HUVEC with PBMC; actives raise or lower the signal
In short: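 Primary human vascular co-culture (umbilical vein endothelium with peripheral blood mononuclear cells) exposed to test chemical for 24 h. CD69 levels quantified by fluorescence ELISA; DMSO served as negative control for bidirectional fitting.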

[17] = read-out: E-selectin (Homo sapiens) (UniProt P16581); test: BSK_SAg_Eselectin: BioMAP Diversity Plus: SAg Assay for Eselectin Biomarker Activity (AID 2283091); conditions: primary human HUVEC with PBMC; actives raise or lower the signal
In short: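 Cell-surface E-selectin is read by ELISA at 24 h in the SAg co-culture of HUVEC and PBMC. Curves are fitted in both directions relative to DMSO. Parallel SRB total-protein staining tracks overt toxicity.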

Measured: AC50

Sequence of E-selectin (Homo sapiens) (P16581 whole entry, looked up): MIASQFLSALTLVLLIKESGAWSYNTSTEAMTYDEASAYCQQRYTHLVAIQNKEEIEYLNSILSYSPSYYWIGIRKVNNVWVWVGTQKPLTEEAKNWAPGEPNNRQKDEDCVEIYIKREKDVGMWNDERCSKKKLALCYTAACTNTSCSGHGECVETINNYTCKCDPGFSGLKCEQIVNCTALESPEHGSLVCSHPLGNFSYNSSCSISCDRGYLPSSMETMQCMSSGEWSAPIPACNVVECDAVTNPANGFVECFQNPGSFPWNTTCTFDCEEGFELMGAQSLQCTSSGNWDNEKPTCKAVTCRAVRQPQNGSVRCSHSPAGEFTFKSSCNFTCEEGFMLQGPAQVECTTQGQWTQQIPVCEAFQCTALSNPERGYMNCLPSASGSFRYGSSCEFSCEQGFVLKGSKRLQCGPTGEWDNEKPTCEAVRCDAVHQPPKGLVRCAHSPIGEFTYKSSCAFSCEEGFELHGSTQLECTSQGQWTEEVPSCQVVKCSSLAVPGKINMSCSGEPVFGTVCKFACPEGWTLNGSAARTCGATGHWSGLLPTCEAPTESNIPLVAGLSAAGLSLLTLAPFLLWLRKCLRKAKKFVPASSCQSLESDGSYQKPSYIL
Sequence of Tumor necrosis factor (Homo sapiens) (P01375 whole entry, looked up): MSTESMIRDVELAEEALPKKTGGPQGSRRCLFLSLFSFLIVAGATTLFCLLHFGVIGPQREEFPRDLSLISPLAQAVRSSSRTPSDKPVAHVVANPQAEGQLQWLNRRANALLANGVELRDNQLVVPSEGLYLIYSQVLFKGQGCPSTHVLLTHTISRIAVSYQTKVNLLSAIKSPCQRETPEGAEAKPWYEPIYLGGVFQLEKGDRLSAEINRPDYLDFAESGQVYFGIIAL

C=CC(C)(CCC=C(C)C)OC(C)=O (configuration not stated)
active: [3] 30.4 µM | [4] 31.2 µM
inactive: all other assays above

Clc1ccc(Nc2nnc(Cc3ccncc3)c3ccccc23)cc1
active: [1] 1.99 µM | [3] 7.58 µM
inactive: all other assays above

O=C(NO)c1ccccc1
inactive: all assays above
